# Bioassay records deposited in PubChem BioAssay by National Center for Advancing Translational Sciences (NCATS).
# Compounds with a hit are over-represented: about 10% of the library has one in this group of screens.
# CCT chaperon mod: High-Throughput Screening for Modulators of Cytosolic Chaperonin Activity. activity change, % (test concentration not listed), hits read low. purified chaperonin ATPase assay, HTRF ADP detection, 30 min. actives 0.3% (n = 360,000); in the data active = activity change below about -30%
#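 Enzyme 40 or 20 nM (batch-dependent) in Tris pH 7.4/KCl/MgCl2/DTT; cpd 76 uM single point; ATP 10 uM; 30 min 37 °C; Transcreener ADP HTRF detection, 30 min RT; ratio 665/615.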
# PLK1 PBD block: qHTS for Inhibitors of PLK1-PDB (polo-like kinase 1 - polo-box domain): Primary Screen; Plk1 PBD binding of FITC phosphopeptide, fluorescence polarization; Potency, µM, inactives show max response, negative = inhibition, hits mostly inhibitors; actives 2.8% (n = 360,000); AID 720504, 2013; note: potency is the fitted concentration of half-maximal effect; series mostly up to about 57 µM; nearly all actives have a fitted effect of over 65% in size
# MmCpn inh: Inhibitors of TCP-1 ring complex (TRiC) of Methanococcus maripaludis (MmCpn): qHTS | actives 0.031% (n = 330,000) | Potency, µM (top dose mostly 76.9 µM), inactives show at the top dose activity, negative = inhibition, hits mostly inhibitors | Chaperonin Mm-Cpn (Methanococcus maripaludis) | purified Mm-Cpn ATPase, ADP Transcreener TR-FRET; note: potency is the fitted concentration of half-maximal effect; nearly all actives have a fitted effect of over 80% in size
#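 Inhibition of chaperonin ATP hydrolysis is measured as reduced ADP production, detected by competitive TR-FRET in which signal falls with ADP. Final enzyme 25 nM and ATP 10 uM, reacted 30 min at 37°C.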
# Sfp inh: qHTS Assay for Inhibitors of Bacillus subtilis Sfp phosphopantetheinyl transferase (PPTase); 4'-phosphopantetheinyl transferase ffp (Bacillus subtilis), Q9F4F7; AID 1490, 2009; Potency, µM, for the others: largest response in the series, negative = inhibition, most hits filed as inhibitors; Biochemical Sfp PPTase activity, qHTS; actives 3.5% (n = 310,000);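 note: the enzyme is Sfp with the accession as filed and its product quenches rhodamine fluorescence; potency is the fitted concentration of half-maximal effect; 0% = enzyme reaction without inhibitor and -100% = no enzyme wells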
#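 After 15 min at room temperature with compound, 15 nM Sfp received 5 uM rhodamine-CoA plus 12.5 uM BHQ-2-ybbR (50 mM Hepes pH 7.6, 10 mM MgCl2). Rate came from the fluorescence difference over 30 min, ex 525/em 598 nm.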
# VDR inhibitor: Inhibitors of the vitamin D receptor (VDR): qHTS. Vitamin D3 receptor (Homo sapiens), P11473. VDR-SRC2-3 peptide fluorescence polarization, 2 h. Potency, µM, for the others: max response, negative = inhibition, hits mostly inhibitors. actives 0.93% (n = 400,000); note: potency is the fitted concentration of half-maximal effect
# Target sequence (P11473 whole entry, looked up): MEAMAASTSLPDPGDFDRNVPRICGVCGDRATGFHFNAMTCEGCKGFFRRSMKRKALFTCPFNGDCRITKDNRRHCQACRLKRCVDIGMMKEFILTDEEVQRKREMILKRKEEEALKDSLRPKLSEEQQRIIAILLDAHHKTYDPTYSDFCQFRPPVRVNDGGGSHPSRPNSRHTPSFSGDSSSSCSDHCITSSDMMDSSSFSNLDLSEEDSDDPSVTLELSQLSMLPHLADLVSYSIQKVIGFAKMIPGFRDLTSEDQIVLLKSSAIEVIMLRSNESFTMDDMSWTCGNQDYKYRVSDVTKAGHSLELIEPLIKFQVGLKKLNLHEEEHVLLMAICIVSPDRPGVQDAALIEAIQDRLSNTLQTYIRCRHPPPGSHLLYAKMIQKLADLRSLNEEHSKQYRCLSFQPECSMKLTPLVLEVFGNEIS
#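 Inhibition of the VDR/SRC2-3 peptide interaction is quantified by fluorescence polarization. Compounds (23 nl, pintool) incubate with the reagents for 2 hours at ambient room temperature.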
# G9a block: qHTS Assay for Inhibitors of Histone Lysine Methyltransferase G9a; actives 8.8% (n = 350,000); Potency, µM (titrated, usually from 102 µM), inactives show at the top dose activity, negative = inhibition, hits mostly inhibitors; Histone-lysine N-methyltransferase EHMT2 (Homo sapiens), Q96KQ7; G9a H3K9 monomethylation, AlphaScreen, 2 h; note: potency is the fitted concentration of half-maximal effect; nearly all actives have a fitted effect of over 75% in size
# Target sequence (Q96KQ7 913-1193 limits assumed): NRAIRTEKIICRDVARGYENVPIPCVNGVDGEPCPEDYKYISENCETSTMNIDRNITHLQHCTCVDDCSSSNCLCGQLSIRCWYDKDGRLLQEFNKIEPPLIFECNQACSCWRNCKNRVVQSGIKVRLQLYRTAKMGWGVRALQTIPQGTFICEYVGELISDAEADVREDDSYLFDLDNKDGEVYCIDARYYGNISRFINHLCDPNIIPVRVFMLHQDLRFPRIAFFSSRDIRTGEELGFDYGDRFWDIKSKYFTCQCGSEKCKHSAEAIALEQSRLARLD
#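 Methyltransferase reactions run at room temperature for 2 h (20 nM enzyme, 500 nM biotin-H3K9 peptide, 20 uM SAM) after a 15 min compound preincubation; product detected by AlphaScreen beads and anti-H3K9me1 antibody.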
# Active calls of the source: *; ? = inconclusive; . = no result shown; [ ] = remark or other dose. Unless noted, calls come from the whole dose curve; as a rule, active = well fitted curve in the direction sought with a large enough effect; inconclusive = small, poorly fitted or top-dose-only effect, or another doubt; inactive = no such curve, though single readings can be large; an effect the other way counts as inactive or inconclusive. Unless noted, % is set by controls: 0 for no effect and ±100 for the full control effect.
SMILES,CCT chaperon mod,PLK1 PBD block,MmCpn inh,Sfp inh,VDR inhibitor,G9a block
COc1ccc(-n2nc(C(=O)NCC(=O)N3CCN(c4ccccc4)CC3)c3ccccc3c2=O)cc1OC,-1,4%,-6%,26%,-4%,45µM*
O=C(/C=C/c1ccccc1)OCCN=C1NS(=O)(=O)c2ccccc21,-3,-3%,2%,19%,-4%,24%
CN1/C(=C\C(=O)CSc2nnc(NCc3ccccc3)s2)C(C)(C)c2ccccc21,-2,-11%,?,-18%,-1%,3.2µM*
O=C(c1cccc(C(=O)N2CCN(c3ncccn3)CC2)c1)N1CCN(c2ncccn2)CC1,0,0%,1%,13%,14%,19%
CCOC(=O)C1=C(c2ccccc2)NC(=O)NC1c1ccc(OC)c(OC)c1 (configuration not stated),0,0%,-6%,8%,-1%,13%
CC(NC(=O)Cn1nc(-c2ccccc2)c2ccccc2c1=O)c1ccccc1 (configuration not stated),-1,-6%,-1%,-23%,-8%,-5%
Cc1ccc(S(=O)(=O)c2nnn3c2nc(N(C)Cc2ccccc2)c2cc(Cl)ccc23)cc1C,.,.,.,.,-7%,37%[59 µM]
CCOC(=O)c1c(S(=O)(=O)N2CCC(C(=O)Nc3ccc(C)cn3)CC2)c(C)n(C)c1C,.,.,.,.,2%,-37%[59 µM]
Cc1nn(C)c(C(=O)Nc2ccc3c(c2)OCO3)c1[N+](=O)[O-],-1,-8%,0%,8%,23%,-15%
O=C(CCN1C(=O)C2C3C=CC(C3)C2C1=O)N1CCCCC1 (configuration not stated),1,-11%,-1%,20%,13%,4%
Cc1ccc(S(=O)(=O)NCCC(=O)N2CCC(Cc3ccccc3)CC2)cc1,-1,1%,2%,.,-2%,19%[0.501 µM]
CNc1nc(C)c([N+](=O)[O-])c(Nc2ccc(OC)cc2)n1,-3,12µM*,1%,7%,?,-4%[59 µM]
CCOC(=O)/C(=N\Nc1ccccc1)S(=O)(=O)c1ccccc1,-1,-4%,0%,-17%,-11%,?
CSc1nn(CC(=O)Nc2ccc(C)cc2C)c(N)c1S(=O)(=O)c1ccc(Cl)cc1,.,.,.,.,4%,3%[59 µM]
Clc1ccc(CN2CCN(c3ncccn3)CC2)cc1,-1,-8%,-3%,17%,-16%,.
CC1(C)CC(=O)C2=C(C1)Nc1[nH]c(=S)[nH]c(=O)c1C2c1ccccc1 (configuration not stated),3,?,0%,28µM*,-21%,11µM*
CN(C)c1ccc(N=Nc2ccccc2C(=O)OCC(=O)NCC2CCCCC2)cc1,-2,-7%,-2%,?,-22%,7.9µM*
Cc1cccc(CS(=O)(=O)c2nnc([C@H](Cc3ccccc3)NC(=O)OC(C)(C)C)o2)c1,-1,2.7µM*,-1%,18µM*,?,10µM*
COc1cccc(CNC(=O)Cn2c(=O)ccc3cc(S(=O)(=O)N4CCC(C)CC4)ccc32)c1,.,.,.,.,7%,-4%[59 µM]
COc1ccc(CCN2C(=O)CC(NNc3ccc([N+](=O)[O-])cc3)C2=O)cc1OC (configuration not stated),-1,?,-7%,1%,12%,14µM*
CCN(CCCNC(=O)CC1Oc2ccc(C)cc2NC1=O)Cc1ccccc1 (configuration not stated),-1,-15%,2%,?,-8%,50µM*
CCOC(=O)NC1(Nc2ccc(C)cc2)Oc2ccccc2O1,-4,0%,1%,35µM*,-12%,?
Cc1cc2c(cc1S(=O)(=O)N(CCN(C)C)Cc1ccco1)OCC(=O)N2,.,.,.,.,8%,-3%[59 µM]
O=C(Nc1ccc(F)c(F)c1)C1CCCN1S(=O)(=O)c1cccc2nsnc12 (configuration not stated),.,.,.,.,-11%,3%[59 µM]
CCOc1ccc(NC(=O)CSc2cn(CC(=O)N3CCOCC3)c3ccccc23)cc1,.,.,.,.,10%,-29%[59 µM]
SMILES,CCT chaperon mod,PLK1 PBD block,MmCpn inh,Sfp inh,VDR inhibitor,G9a block
Nc1ccc2c(c1)N1CCN=C1S2,1,-17%,-1%,4%,-12%,7.1µM*
COc1ccc2c(CC(=O)OCC(=O)Nc3ccc(C)cc3)coc2c1,1,2%,0%,.,-1%,-8%[12.7 µM]
CC(C)c1nn2c(=O)cc(COC(=O)c3cccc(NC(=O)CCc4ccccc4)c3)nc2s1,.,.,.,.,0%,3%[12.7 µM]
CCN1CCN(CCOc2ccc(Br)cc2C)CC1,-1,-2%,-4%,50µM*,?,7.9µM*
O=[N+]([O-])c1nn(-c2ccc3c(c2)OCCO3)n(O)c1=Nc1ccccc1,2,-1%,-1%,1%,-11%,?
O=C(O)CC1NCCc2ccccc21 (configuration not stated),1,30µM*,1%,15%,-12%,-33%[59 µM]
CCOC(=O)N1CCN(C(=O)CCCn2c(=O)[nH]c3ccccc3c2=O)CC1,1,-8%,-1%,20%,-11%,21%[59 µM]
CC1CCN(C(=O)C(C)OC(=O)c2ccc(S(C)(=O)=O)c([N+](=O)[O-])c2)CC1 (configuration not stated),.,.,.,.,-14%,.
CCOc1ccc(C(=O)OCCN(C)C)cc1,-32*,-3%,-1%,15%,4%,-23%
CCOc1ccccc1C(=O)N(Cc1ccco1)C1CCS(=O)(=O)C1 (configuration not stated),-1,-8%,1%,50µM*,12%,?
CC1CCCC(NC(=O)CCC(=O)c2ccc(F)cc2)C1C (configuration not stated),0,24µM*,0%,5%,-18%,18%
Cn1c(-c2cccc([N+](=O)[O-])c2)cnc1NCc1ccc(C#N)cc1,-1,-5%,0%,-16%,-13%,10µM*
Cc1nc2cc(C(F)(F)F)ccc2n1CCNc1nc(-c2ccc(F)cc2)cs1,-3,-17%,-2%,-7%,-1%,28µM*
COc1ccc(S(=O)(=O)N2CCN(Cc3cccc(OC)c3)CC2)cc1,0,-12%,0%,16%,-4%,9%
CCn1c(SCC(=O)Nc2c(C)cccc2C)nnc1-c1nonc1NC(C)=O,.,.,.,.,13%,19%[59 µM]
Cc1cc(C(=O)Nc2sc3c(c2C#N)CCC(C(C)(C)C)C3)no1 (configuration not stated),-1,-23%,?,-2%,7%,?
O=C(COC(=O)C1CCCCC1C(=O)N1CCc2ccccc21)NCc1ccco1 (configuration not stated),0,-16%,1%,-16%,-10%,28µM*
O=C1CCCC2=C1C(c1ccc(Br)cc1)c1c([nH]c(=S)[nH]c1=O)N2 (configuration not stated),-1,27µM*,2%,-94%,?,0.79µM*
